From PubChem BioAssay (Tox21) come the findings set out here.

A short description of experiment [1]: qHTS assay to identify small molecule agonists of the NFkB signaling pathway (AID 1159509; active means well fitted curve in the direction sought with a large enough effect in the signal ratio in the repeat runs, not every such curve was filed as active; the % refers to the signal ratio; further: series mostly up to about 61 µM). In a few lines: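 Beta-lactamase reporter assay run in quantitative high-throughput format on an NF-kB-responsive ME-180 line, with 5 hr compound treatment and a FRET-based blue/green fluorescence readout.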
Experiment [2] can be described thus: qHTS assay to identify small molecule agonists of the NFkB signaling pathway - cell viability counter screen (AID 1159515; calls by dose curve; further: series mostly up to about 61 µM; nearly all actives have a fitted effect of over 55% in size). The method, boiled down: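 Parallel cytotoxicity counter screen in ME-180 cells carrying an NFkB-response-element beta-lactamase reporter, 2,000 cells/well. Compound exposure lasted 5 hr at 37 C, 5% CO2. Cell viability was quantified by CellTiter-Glo luminescence.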

A short description of experiment [3]: qHTS assay to identify small molecule agonists of the endoplasmic reticulum stress response signaling pathway (AID 1159516; active means well fitted activation curve with a large enough effect in the signal ratio in the repeat runs, not every such curve was filed as active; the % refers to the signal ratio). The method, boiled down:
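Using a HeLa line with an ESRE-driven beta-lactamase gene, agonist activity was measured by FRET substrate fluorescence (460 and 530 nm emission) after cells were treated with compounds for 5 hr at 37 C and 5% CO2.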
For orientation: In qHTS, concentration-response curves come from the screen itself.

Experiment [4] is described as follows: qHTS assay to identify small molecule antagonists of the retinoid-related orphan receptor gamma (ROR-gamma) signaling pathway - cell viability counter screen (AID 1159520). Further: nearly all actives have a fitted effect of over 50% in size. In a few lines:
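Cytotoxicity was read from cellular ATP (CellTiter-Glo luminescence) after 16 hr at 37 C with 1 uM doxycycline induction. The inducer was added 2 hr after compound transfer to Tet-on ROR gamma CHO cells.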

Experiment [5] has as its target Nuclear receptor ROR-gamma (Homo sapiens) (UniProt P51449). As to the kind of experiment: qHTS assay to identify small molecule antagonists of the retinoid-related orphan receptor gamma (ROR-gamma) signaling pathway (AID 1159521; further: nearly all actives have a fitted effect of over 50% in size; further: potency means the concentration at half of the fitted maximal effect). In a few lines: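 Tet-on ROR-gamma CHO cells with ROR response element-luciferase reporter; compounds added 2 hr before 1 uM doxycycline induction, then 16 hr at 37 C. Antagonism scored as decreased ONE-Glo luminescence.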

Experiment [6] can be described thus: qHTS assay to identify small molecule agonists of the AP-1 signaling pathway - cell viability counter screen (AID 1159525; calls by dose curve; further: nearly all actives have a fitted effect of over 55% in size). The method, boiled down:
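Intracellular ATP by Cell Titer Glo luminescence (30 min, RT) in the same ME-180 AP-1-bla wells after the 5 h compound exposure at 37 °C. Normalised to tetra n-octyl ammonium bromide and DMSO controls.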

A short description of experiment [7]: qHTS assay to identify small molecule agonists of the AP-1 signaling pathway (AID 1159526; calls by dose curve).
For experiment [8], the target named is Retinoic acid receptor RXR-alpha (Homo sapiens) (UniProt P19793). Put plainly: qHTS assay to identify small molecule agonists of the RXR signaling pathway (AID 1159527; calls by dose curve; further: nearly all actives have a fitted effect of over 35% in size). The method, boiled down: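 GeneBLAzer RXR-alpha-UAS-bla HEK 293T cells in 2% charcoal-stripped FBS medium were exposed to compounds for 16 hr at 37 C in agonist mode. Beta-lactamase reporter read as 460/530 nm FRET ratio after 2 hr substrate loading.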
Chain of Retinoic acid receptor RXR-alpha (Homo sapiens) (P19793 whole entry, looked up): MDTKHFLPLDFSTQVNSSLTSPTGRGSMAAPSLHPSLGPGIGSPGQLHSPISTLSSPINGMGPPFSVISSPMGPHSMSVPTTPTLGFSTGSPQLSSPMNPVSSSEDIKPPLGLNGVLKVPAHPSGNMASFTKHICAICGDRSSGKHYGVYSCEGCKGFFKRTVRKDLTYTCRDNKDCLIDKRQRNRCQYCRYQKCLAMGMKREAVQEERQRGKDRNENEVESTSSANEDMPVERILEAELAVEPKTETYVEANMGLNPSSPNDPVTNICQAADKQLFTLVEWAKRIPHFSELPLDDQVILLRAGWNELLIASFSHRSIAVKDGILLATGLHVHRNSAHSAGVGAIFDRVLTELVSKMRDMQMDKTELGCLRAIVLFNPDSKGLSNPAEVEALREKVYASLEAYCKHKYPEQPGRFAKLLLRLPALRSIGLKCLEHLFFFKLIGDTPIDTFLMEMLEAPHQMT

Experiment [9] in a line: qHTS assay to identify small molecule agonists of the RXR signaling pathway - cell viability counter screen (AID 1159529). Further: series mostly up to about 77 µM; nearly all actives have a fitted effect of over 50% in size. In a few lines: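 RXR-alpha-UAS-bla HEK 293T cells in medium with 2% charcoal-stripped FBS were pre-incubated 5 hr, then compound-treated 16 hr at 37 C. Viability was read by CellTiter-Glo luminescence in the same wells as the beta-lactamase assay, with tetraoctyl ammonium bromide as positive control.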

Experiment [10] in a line: qHTS assay to identify small molecule antagonists of the retinoid acid receptor (RAR) signaling pathway - cell viability counter screen (AID 1159551). Further: nearly all actives have a fitted effect of over 35% in size. In a few lines: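 ATP-based viability, C3RL4 cells, 6 h at 37 C with 1 uM final retinol co-added after compound; luminescence read 30 min post CellTiter-Glo, RT.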
Experiment [11] in a line: qHTS assay to identify small molecule antagonists of the estrogen related receptor (ERR) signaling pathway from Tox21 library - cell viability counter screen (AID 1224834). Further: nearly all actives have a fitted effect of over 30% in size. In a few lines:
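Compounds in DMSO were pinned onto ERR cells that had been incubated for 6 h, and the plates were held at 37 C for 17.5 h. CellTiter-Fluor reagent was then added and fluorescence was measured after 30 min.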

Experiment [12] in a line: qHTS assay to identify small molecule agonists of the endoplasmic reticulum stress response signaling pathway - cell viability counter screen (AID 1159517; calls by dose curve;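 further: HeLa cells carrying an ER stress response element beta-lactamase reporter; series mostly up to about 61 µM; nearly all actives have a fitted effect of over 50% in size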). The method, boiled down: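 After overnight attachment, ESRE-bla HeLa cells were treated with Tox21 library compounds for 5 hr. CellTiter-Glo luminescence, read 30 min post-addition at room temperature, reported viability.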

Experiment [13] in a line: qHTS assay to identify small molecule antagonists of the vitamin D receptor (VDR) signaling pathway - cell viability counter screen (AID 743225). Further: nearly all actives have a fitted effect of over 50% in size. In a few lines:
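VDR-UAS-bla HEK 293T cells were plated and incubated 4 h at 37C, then dosed with compound plus 3 nM (final) 1-alpha,25-dihydroxyvitamin D3 for 16 h. After the 2 h beta-lactamase read, viability in the same wells was read as CellTiter-Glo luminescence after 30 min at room temperature.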

The nature of experiment [14]: qHTS assay to identify small molecule antagonists of the retinoic acid receptor (RAR) signaling pathway (AID 1159552; further: nearly all actives have a fitted effect of over 50% in size). In a few lines:
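Retinol signaling pathway inhibitors screened in C3RL4 RARE-luciferase reporter cells seeded overnight at 37 C, then compounds added with 1 uM (final) retinol as pathway substrate. After 6 hr at 37 C, luciferase luminescence read after 30 min at room temperature.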

A short description of experiment [15]: qHTS assay to identify small molecule agonists of the retinoic acid receptor (RAR) signaling pathway (AID 1159553). The method, boiled down:
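Quantitative high-throughput format: the Tox21 10K library was tested on C3RL4 RARE-luciferase cells for 6 hr at 37 C and 5% CO2, with luminescence measured after a 30 min room-temperature reagent step.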

Inconclusive results are not listed. Values without a mark were called inactive. Calls of active or inactive are those of the source. Unless noted, the call rests on the fitted dose curve; in most records, active means well fitted curve in the direction sought with a large enough effect in the repeat runs; inconclusive means weak or mixed curves; inactive means no such curve, though single readings can be large; an effect the other way counts as inactive or inconclusive.

With `COCC(=O)N(c1c(C)cccc1C)N1CCOC1=O`, the result in experiment [1], in experiment [2], in experiment [3] and in experiment [7] was inactive. In addition, the Potency entry in [4], in [5], in experiment [6], in experiment [8], in experiment [9] and in experiment [10] was “inactive” throughout. The Potency result in experiment [11] was “inactive”.

In the case of `COc1cc(OC)nc(Oc2cccc(Oc3nc(OC)cc(OC)n3)c2C(=O)O)n1`, the outcome in [1], in [2], in experiment [3] and in [7] was inactive. Also, the Potency result in experiment [12], in experiment [5], in [6], in experiment [8], in experiment [9] and in experiment [10] was “inactive” throughout. Moreover, the Potency entry in [11] is “inactive”.

For `COc1cc2c(cc1OC)[C@@]13CCN4CC5=CCO[C@H]6CC(=O)N2[C@H]1[C@H]6[C@H]5C[C@H]43`, the call in experiment [13], in [1], in experiment [2], in [3] and in experiment [7] was inactive. Besides, the Potency entry in experiment [4], in experiment [5], in [6], in experiment [9], in [10] and in [14] was “inactive” in each case. For the same compound, the Potency result in [15] and in experiment [11] was “inactive” in each case.

On to `CCOP(=S)(OCC)Oc1nc(Cl)n(C(C)C)n1`, for which the result in [1], in experiment [2], in experiment [3] and in experiment [7] was inactive. Moreover, the Potency result in experiment [4], in [5], in experiment [6], in experiment [9], in [10] and in [14] was “inactive” in each case. Further, the Potency result in experiment [15] and in [11] was “inactive” throughout.

`CC(C)CP(=S)(S)CC(C)C`: the result in experiment [13], in experiment [1], in experiment [2] and in experiment [3] was inactive. Moreover, the Potency entry in [4], in experiment [6], in experiment [9], in [10], in [14] and in experiment [15] was “inactive” each time. Also, in experiment [11], the Potency result is “inactive”. Further, the Potency in [5] was 24.3 µM (active).

Turning to `CC1=NNC(=O)N(/N=C/c2cccnc2)C1`, the result in [1], in [2], in experiment [3] and in [7] was inactive. The Potency result in experiment [4], in experiment [5], in [6], in experiment [9], in experiment [10] and in experiment [14] was “inactive” throughout. The Potency result in [11] is “inactive”.

`COc1ncc(F)c2nc(S(=O)(=O)Nc3c(F)cccc3F)nn12`: the outcome in [13], in experiment [1], in experiment [2], in experiment [3] and in experiment [7] was inactive. The Potency entry in experiment [4], in [5], in experiment [6], in experiment [9] and in [10] was “inactive” each time.

For `O=C1CN2CCOC2(c2ccccc2Cl)c2cc(Cl)ccc2N1` (stereo not drawn), the outcome in experiment [1], in experiment [2] and in experiment [3] was inactive. Further, the Potency result in experiment [5], in experiment [6], in experiment [8], in experiment [9], in [10] and in [14] was “inactive” throughout. The Potency result in [15] and in experiment [11] was “inactive” each time.

In the case of `O=C(N[C@H]1CN2CCC1CC2)c1cc2ccoc2cn1`, the compound was classed as inactive in [13], in experiment [1], in experiment [2], in experiment [3] and in [7]. Besides, the Potency result in experiment [4], in experiment [5], in experiment [6], in experiment [9], in [10] and in experiment [14] was “inactive” in each case. For the same compound, the Potency entry in experiment [15] and in experiment [11] was “inactive” each time.

Consider `COC(=O)C(C)Oc1ccc(Oc2ccc(Cl)cc2Cl)cc1` (stereo not drawn), for which the call in [13], in experiment [1], in experiment [2], in experiment [3] and in experiment [7] was inactive. Also, the Potency result in experiment [4], in experiment [5], in experiment [6], in experiment [9], in [10] and in [14] was “inactive” each time. In addition, in [11], the Potency result was “inactive”.

Consider `CC(=O)CCc1ccc2c(c1)OCO2`, for which the compound was called inactive in experiment [13], in experiment [1], in experiment [2], in experiment [3] and in experiment [7]. The Potency result in experiment [4], in experiment [5], in [6], in [10], in experiment [14] and in [15] was “inactive” each time. Besides, the Potency entry in experiment [11] was “inactive”.
